High-throughput results as filed in PubChem BioAssay.
Many of the other results were omitted from the sample, so hits are more common in it than they were.
Artemis inh: blocks endonuclease activity of human Artemis; Q96SD1; recombinant Artemis, quenched FAM hairpin cleavage fluorescence; inhibition, % at 10 µM; hit rate 0.78% among 30,000;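 active = at 10 µM dose, at least 30% inhibition, measured as corrected fluorescence normalized to stimulator and neutral control wells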
Target sequence (Q96SD1 whole entry, looked up): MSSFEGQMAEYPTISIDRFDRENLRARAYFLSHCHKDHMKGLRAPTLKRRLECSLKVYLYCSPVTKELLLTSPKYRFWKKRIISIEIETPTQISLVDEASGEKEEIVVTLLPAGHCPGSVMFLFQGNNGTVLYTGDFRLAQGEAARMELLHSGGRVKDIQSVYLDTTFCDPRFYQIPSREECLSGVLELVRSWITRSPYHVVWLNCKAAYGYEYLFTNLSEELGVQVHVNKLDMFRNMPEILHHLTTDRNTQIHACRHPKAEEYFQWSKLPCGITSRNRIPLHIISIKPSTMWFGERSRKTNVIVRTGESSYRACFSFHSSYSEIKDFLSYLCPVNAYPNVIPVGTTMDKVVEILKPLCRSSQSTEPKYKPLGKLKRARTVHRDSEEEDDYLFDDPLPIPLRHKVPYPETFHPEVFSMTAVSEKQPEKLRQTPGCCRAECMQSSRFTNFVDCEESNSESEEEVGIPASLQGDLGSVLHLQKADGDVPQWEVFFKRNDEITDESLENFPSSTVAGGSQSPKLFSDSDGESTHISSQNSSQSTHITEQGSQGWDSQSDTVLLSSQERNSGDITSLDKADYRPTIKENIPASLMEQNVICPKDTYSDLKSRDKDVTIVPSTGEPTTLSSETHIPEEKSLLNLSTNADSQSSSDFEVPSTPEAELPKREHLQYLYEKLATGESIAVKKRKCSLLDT
Numbers without * were called inactive.

Oc1ccc2ccccc2c1/C=N/c1nc2c(s1)CCCC2 was read as Artemis inh 63*.
Screening N#Cc1c(-c2cccs2)cc(C2CC2)nc1SCC(N)=O returned Artemis inh 0.
Screening CN=Cc1c(NC)nc2c(C)cccn2c1=O returned Artemis inh -4.
For O=C(NCN1C(=O)C2C3C=CC(C3)C2C1=O)OC1CCCCC1 (centres undefined) the results were Artemis inh -6.
`COc1cc(N/C=C(\C(C)=O)c2ccccc2)cc(OC)c1` gave Artemis inh -7.
COc1ccc(C)cc1S(=O)(=O)N(CC(N)=O)Cc1ccccc1 was read as Artemis inh 2.
For O=C(COC(=O)c1ccc(S(=O)(=O)N2CCCC2)cc1)NCc1ccccc1 the results were Artemis inh 2.
`CC(=O)NCCOc1c(C)cc(S(N)(=O)=O)cc1C` gave Artemis inh -4.
Screening COc1ccc(O)c(/C=N/Nc2nc(Nc3ccccc3)nc(-n3nc(C)cc3C)n2)c1 returned Artemis inh 102*.
For Brc1ccccc1C1=Nn2c(nnc2-c2ccccc2)SC1 the results were Artemis inh 6.
C/C(=N\NC(=S)NC(C)C)c1ccc(-n2ccnc2)cc1 was read as Artemis inh -5.
CCC1(C)N=c2c(c(=O)n(C)c(=O)n2C)=NO1 (centres undefined) was read as Artemis inh 8.
`CCCC(C)NC(=O)c1cc(Cl)ccc1OC` (centres undefined) gave Artemis inh -1.
`O=C(Cn1nnc2ccccc21)C1CC1` gave Artemis inh 3.
COc1ccc(C)cc1NC(=O)CN(C)S(=O)(=O)c1cccs1 was read as Artemis inh 1.
`C=CCn1c(N)c(C(=O)OCCC)c2nc3ccccc3nc21` gave Artemis inh 40*.
`Oc1ccc2ccccc2c1C=Nc1ccccc1-c1nc2ccccc2[nH]1` gave Artemis inh 14.
Screening CCOC(=O)N1CCN(c2cc(NCCC(=O)O)c3c4c(onc24)-c2ccccc2C3=O)CC1 returned Artemis inh 33*.
For Cc1cc(OCC(=O)N2CCCC2)cc(C)c1Cl the results were Artemis inh 4.
`COC(=O)c1cc(-c2c[nH]c3ccccc23)n[nH]1` gave Artemis inh -4.
For COC(=O)c1ccc(NC(=O)CN2C(=O)CNC2=O)cc1 the results were Artemis inh -3.
For Cc1ccc(NC(=O)C(C)c2ccc(-c3ccccc3)c(F)c2)c(C)c1 (centres undefined) the results were Artemis inh -1.
Screening N#CCc1ccc(C(=O)c2ccccc2F)s1 returned Artemis inh -5.
Cc1nnc(-c2ccccc2)c(=O)n1/N=C/c1c(O)ccc2ccccc12 was read as Artemis inh 47*.
`O=C(Nc1ccc(N2CCCCC2)cc1)c1ccc(F)cc1` gave Artemis inh 10.
For Cc1cc(NC(=O)Cn2cnc3c2c(=O)n(C)c(=O)n3C)n(-c2ccccc2)n1 the results were Artemis inh -6.
`Cc1sc(NC(=O)c2ccc(OCC(C)C)cc2)c(C(N)=O)c1-c1ccc(Cl)cc1Cl` gave Artemis inh 4.
`CS(=O)(=O)NCc1nnc(SCC(=O)NC2CCCCC2)n1-c1ccc(F)cc1` gave Artemis inh 7.
CCOC(=O)CC(Nc1nc(N2CCOCC2)nc(N2CCOCC2)n1)c1ccccc1Cl (centres undefined) was read as Artemis inh 6.
COc1cc2c(cc1OC)C(c1cc3ccccc3oc1=O)=NC(C)(C)C2 was read as Artemis inh 4.
Cc1cccc(C(=O)N2CCN(c3ccc([N+](=O)[O-])c(N4CCOCC4)c3)CC2)c1 was read as Artemis inh 2.
For O=c1[nH]c2cc3c(cc2cc1CN(Cc1ccccc1)Cc1nnnn1Cc1ccco1)OCCO3 the results were Artemis inh 27.
For O=C(N/N=C\c1ccc(COc2ccc([N+](=O)[O-])cc2)o1)c1ccc(Cl)cc1 the results were Artemis inh 12.
For COc1ccc2c3c(cccc13)N(C)N=C2C the results were Artemis inh 58*.
For Cc1nc(C)c(C(=O)Nc2ccccc2)s1 the results were Artemis inh -4.
CNc1nc(-c2c[nH]c3ccccc23)cs1 was read as Artemis inh 38*.
`COc1ccc(C)cc1-n1c(N)c(C#N)c(C#N)c1-c1ccc(OC)c(OC)c1OC` gave Artemis inh -4.
Cc1ccc(C(Sc2ccccc2)C(Cn2cncn2)C(=O)c2ccccc2)cc1 (centres undefined) was read as Artemis inh 5.
Screening Cc1nc(NC(C)C)c2cnn(CCc3ccccc3)c2n1 returned Artemis inh 1.
Screening COc1cccc(/C=N\NC(=O)c2cc(OCC(F)(F)F)ccc2OCC(F)(F)F)c1 returned Artemis inh -7.
Screening c1ccc(-c2ccc(C3=Nn4c(Cn5nnc6ccccc65)nnc4SC3)cc2)cc1 returned Artemis inh 33*.
Cc1ccc(NC2=C/C(=N\S(=O)(=O)c3cccs3)c3ccccc3C2=O)c(C)c1 was read as Artemis inh 53*.
Screening Cc1cccc(C(=O)N2CCN(c3ccc([N+](=O)[O-])c(NCc4ccco4)c3)CC2)c1 returned Artemis inh 28.
